# Screening results: PubChem, National Center for Advancing Translational Sciences (NCATS)
# Compounds with a hit are over-represented: about 3.7% of the library has one in this group of screens.
# ELG1 repair inh = qHTS screen for small molecules that inhibit ELG1-dependent DNA repair in human embryonic kidney (HEK293T) cells expressing luciferase-tagged ELG1; HEK293T ELG1-luciferase reporter, luminescence, 16 h; DNA damage induced by 5-fluorouridine; Potency, µM (titrated, usually from 46.1 µM), for the others: top-dose activity change, negative = inhibition, hits mostly inhibitors; 2.3% of 330,000 active; further: on the % scale 0 is the no-effect control and ±100 the full control effect; nearly all actives have a fitted effect of over 55% in size
#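 Cells (2,000 per well) received 5-fluorouridine plus test compound or DMSO and were incubated 16 hr at 37 °C, 5% CO2. Luciferase activity was read by luminescence 30 min after ONE-Glo addition; signal suppression marked inhibition of damage-induced ELG1 function.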
# Nrf2 block = Nrf2 qHTS screen for inhibitors; A549 ARE-Fluc reporter, luciferase luminescence, 18-24 h; 2.1% of 360,000 active; Potency, µM (doses to about 46 µM), for inactives: top-dose activity change, negative = inhibition, hits mostly inhibitors; further: on the % scale 0 is the no-effect control and ±100 the full control effect; nearly all actives have a fitted effect of over 60% in size
#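 A549 ARE_Fluc cells, 5000/well, 5% FBS OPTI-MEM; compounds in dose-response, 18-24 h at 37 °C/5% CO2; CellTiter-Fluor viability read (Ex 405/Em 525), then BugLite luciferase luminescence = Nrf2 activity.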
# Nrf2 ARE act = qHTS of Nrf2 Activators; AREc32 ARE-luciferase reporter (MCF7-derived line), luminescence, 24 h; Potency, µM (highest dose often 46.1 µM), for the others: at the top dose activation, actives largely listed as activators; 0.31% of 410,000 active; AID 624171, 2012; further: % of control where 0% means no effect; nearly all actives have a fitted effect of over 65% in size
#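 Luciferase luminescence (Steady-Glo, 30 min at room temperature) served as the read-out of ARE activation in AREc32 cells treated with compounds for 24 hr at 37 deg C.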
# A549 tox = Nrf2 qHTS screen for inhibitors: counterscreen for cytotoxicity. A549 ARE-Fluc cells, CellTiter-Fluor viability, 18-24 h. 0.16% of 390,000 active. Potency, µM (series often up to 46 µM), inactives show at the highest dose activity change, negative = cytotoxicity, actives largely listed as inhibitors. AID 504648, 2011; further: on the % scale 0 is the no-effect control and ±100 the full control effect
#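 Cytotoxicity counterscreen: CellTiter-Fluor fluorescence was measured in A549 ARE_Fluc cells after 18-24 h of compound exposure in a concentration series. The subsequent BugLite luminescent read reports ARE-luciferase activity.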
# * marks the source's active call; other numbers are inactive results; ? = inconclusive; nt = no result given; [ ] = another dose, or the depositor's remark. The call rests on the fitted dose curve; in most records, active means well fitted curve in the direction sought with a large enough effect; inconclusive means small, poorly fitted or top-dose-only effect, or another doubt; inactive means no such curve, though single readings can be large; an effect the other way counts as inactive or inconclusive. Potency means the concentration at half of the fitted maximal effect.
SMILES,ELG1 repair inh,Nrf2 block,Nrf2 ARE act,A549 tox
O=C(COc1cc(F)ccc1[N+](=O)[O-])NCC1CCCO1 (stereo not given),1%,?,4%,-16%
CCCC(=O)NC(=S)Nc1ccc(S(=O)(=O)N2CCc3ccccc32)cc1,nt,21µM*,-1%,-14%
CCc1ccc([C@@H]2CC=C(C(=O)O)[C@H](c3ccc(C(C)(C)C)cc3)N2S(=O)(=O)c2ccc(C)cc2)cc1,?,21µM*,1%,?
Cc1noc(C)c1-c1cccc(-c2nn3c(=O)cc(N4CCNCC4)nc3s2)c1,nt,-3%,nt,1%
COC(=O)Cc1ccc(NC(=O)c2ccc(C(C)(C)C)cc2)cc1,9.2µM*,2.1µM*,-2%,?
COc1ccc(-c2cc(-c3nnc(COC(=O)c4ccc(O)cc4)o3)c3ccccc3n2)cc1OC,?,-13%,4%,6%
Cc1ccc(S(C)(=O)=O)cc1C(=O)OCC(=O)N1CCCC1=O,-9%,-4%,2%,-1%
O=C(CN1C(=O)c2ccccc2C1=O)N1CCN(C2c3ccccc3-c3ccccc32)CC1,16µM*,-8%,-1%,-6%
CCOC(=O)c1[nH]ncc1CN1CCN(Cc2ccccc2)C(CCO)C1 (stereo not given),-13%,15%,0%,1%
COc1ccc(Br)cc1[C@H]1[C@H]2C=CC[C@@H](C)[C@@H]2C(=O)N1Cc1ccccc1,-26%,21µM*,-1%,-17%
CCOC(=O)c1ccccc1NC(=O)CSc1nc2ncccc2[nH]1,nt,2%,-1%,6%
COCCn1c(-c2ccc(-c3ccccc3Cl)o2)nc2c1c(=O)[nH]c(=O)n2CC(C)C,?,?,0%,-7%
COc1ccc(C2=NS(=O)(=O)N(C)C(C(=O)N3CCc4ccccc4C3)=C2)cc1OC,18µM*,15µM*,4%,-28%
Cc1ccc(S(=O)(=O)N(C)c2ccc(C(=O)Nc3ccccn3)cc2)cc1,?,-2%,1%,-1%
N#C/C(=C/c1ccc(N2CCCCC2)cc1)c1cccc(F)c1,?,?,5%,-6%
CNc1ccc(Br)cc(C(=O)/C=C/c2cc(OC)ccc2OC)c1=O,?,?,14µM*,?
CN(C)S(=O)(=O)c1ccc(C(=O)Nc2ccnn2C2CCCCC2)cc1,26µM*,?,-1%,-2%
Cc1nnc(SCC(=O)NC2CCCC2)n1-c1ccccc1,17%,3%,0%,-2%
COC(=O)c1c(NC(=O)/C=C/C(=O)O)sc(C)c1-c1ccc(C)c(C)c1,-6%,-6%,18µM*,-2%
O=C(CCS(=O)(=O)c1ccc(F)cc1)Nc1nc(-c2ccccn2)cs1,?,5%,?,-3%
O=S(=O)(c1ccc(Cl)cc1)N1CCC(O)(CN2CCN(Cc3ccccc3)CC2)CC1,?,-19%,0%,-15%
Cc1c(C(=O)Nc2ccc3c(c2)OCO3)sc2ncn(CC(=O)N3CC(C)CC(C)C3)c(=O)c12 (stereo not given),21µM*,?,0%,-8%
Cc1ccnc(Sc2ccc([N+](=O)[O-])cc2[N+](=O)[O-])n1,?,?,5%,?
COc1ccc(C(=O)c2cn(Cc3ccccc3F)c3ccc(F)cc3c2=O)cc1,nt,?,1%,-18%
CCn1c(C)[n+](Cc2ccccc2)c2ccc(C(=O)OC)cc21,-29%,-1%,0%,5%
SMILES,ELG1 repair inh,Nrf2 block,Nrf2 ARE act,A549 tox
CSc1nc(N)nc2c1ncn2CC(=O)Nc1ccc(C)c(C)c1,6.5µM*,?,1%,-1%
CCCCN(C)CCN1C(=O)C2C(C(=O)Nc3ccc(C)cc3)C3C=CC2(O3)C1C(=O)NC1CCCCC1 (stereo not given),21%,-12%,0%,-27%
COc1ccccc1C(=O)OCC(=O)N1CCC(Cc2ccccc2)CC1,?,0%,0%,2%
COc1ccc(O)c(-c2[nH]ncc2C(=O)c2ccccc2)c1,23µM*,0%,2%,0%
COc1ccccc1CNS(=O)(=O)c1cc(C(=O)Nc2cccc(C(F)(F)F)c2)ccc1F,nt,nt,-1%,?
COc1ccc(NC(=O)CN2CCN(C3c4ccccc4-c4ccccc43)CC2)cc1,6.5µM*,nt,0%,-12%
CC(C)(C)C(=O)Nc1ccc2c(c1)OCCOCCOc1cc(NC(=O)C(C)(C)C)ccc1OCCOCCO2,7.3µM*,-21%,0%[9.22 µM],-5%
CCN(CC)c1ccc(-n2nc3cc(C)c(NC(=O)c4ccccc4F)cc3n2)cc1,nt,9%,-1%,1%
COc1ccc(F)cc1-c1cc(NC(C)=O)c2ncc(-c3cccc(C(F)(F)F)c3)n2c1,nt,nt,10%,nt
CCOc1cc(/C=C2\C(=O)N(CCc3ccc(OC)c(OC)c3)C(C)=C2C(=O)OC)ccc1O,1.6µM*,-13%,19%,0%
CCOC(=O)[C@H]1[C@H]2COc3ccc(Br)cc3[C@H]2N2C(=O)CN(Cc3ccc(C)cc3)C(=O)[C@@]12C,nt,-8%,5%,-3%
CC(C)COc1ccc(C/C(N)=N/n2cnnc2)cc1,?,16µM*,2%,-26%
CCn1c(=O)c(CCC(=O)N2CCN(c3ccccn3)CC2)c(C)c2c(C)nn(-c3ccccc3)c21,16µM*,-16%,0%,1%
COc1ccc(Nc2nc(N3CCCC3)nc3ccccc23)c(OC)c1,?,?,23%,18µM*
COCn1c(=O)c2c(nc(SC3=NCCS3)n2Cc2ccccc2C)n(COC)c1=O,18µM*,?,0%,0%
Fc1ccc(-[n+]2nc(Nc3ccccc3)sc2-c2c3ccccc3cc3ccccc23)cc1,4.6µM*,?,-1%,?
OC(CN1CCN(Cc2ccc3c(c2)OCO3)CC1)c1c[nH]c2ccccc12 (stereo not given),13µM*,1%,5%,0%
Cc1csc2c(N3CCN(C(=S)Nc4ccc(C(F)(F)F)cc4)CC3)ncnc12,?,?,9%,5%
Cc1ccc(-c2nnc(Nc3ccc4c(c3)OCO4)c3ccccc23)cc1S(=O)(=O)NC(C)C,15µM*,?,5%,-16%
N=c1c2c(n(Cc3ccc(F)cc3)c3c1CCC3)CCC2,?,?,-1%,2%[1.84 µM]
Cc1ccc(NS(=O)(=O)c2ccc3c(c2)N(C)CCO3)cc1,-24%,26µM*,3%,-6%
CCn1c(SCC(=O)Nc2cc3oc4ccccc4c3cc2OC)nnc1-c1cccs1,18µM*,-17%,12%,-22%
Cc1sc2ncnc(N3CCC(C(=O)Nc4ccc(C#N)cc4)CC3)c2c1C,?,-13%,0%,-3%
Cc1cc(NC(=O)CSc2nc3c(C)ccc(C)c3cc2C#N)no1,0%,1%,0%,3%
CCC(C(=O)NCc1cccc(C)c1)n1nc(C)c2c(C)n(-c3ccccc3)nc2c1=O (stereo not given),-16%,21µM*,0%,-14%
